34 molecules from PubChem BioAssay AID493214 (National Center for Advancing Translational Sciences (NCATS), 2011) can be followed below.

Activity calls are given as the source filed them. The call rests on the fitted dose curve; in most records, active means well fitted inhibition curve with a large enough effect; inactive means no such curve, though single readings can be large or run the other way.

Chain of 4'-phosphopantetheinyl transferase ffp (Bacillus subtilis) (Q9F4F7 whole entry, looked up): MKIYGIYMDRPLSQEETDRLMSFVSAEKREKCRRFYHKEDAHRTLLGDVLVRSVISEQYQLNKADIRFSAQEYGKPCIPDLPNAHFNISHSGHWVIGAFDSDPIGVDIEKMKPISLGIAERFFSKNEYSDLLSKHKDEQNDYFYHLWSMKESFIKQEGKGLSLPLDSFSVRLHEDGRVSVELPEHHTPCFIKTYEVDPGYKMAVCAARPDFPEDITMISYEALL

This experiment concerns the target 4'-phosphopantetheinyl transferase ffp (Bacillus subtilis) (UniProt Q9F4F7). Put plainly: Inhibitos of Bacillus subtilis Sfp phosphopantetheinyl transferase (PPTase): Dry Powder Followup. The note with it: purified Sfp PPTase enzyme assay, dry powder retest. From the text:
The covalent attachment of a phosphopantetheinyl (4'-PP) arm to a variety of synthases and other proteins is a key posttranslational protein modification. The 4'-PP is installed on the proteins post-translationally from coenzyme A (CoA) on a conserved serine residue by action of phosphopantetheinyl transferase (PPTase) enzymes. Phosphopantetheinylation is essential for synthase activity, and removal of the PPTase gene precludes natural product synthesis in microorganisms, or in the case of fatty acid biosynthesis, renders the organism unviable. PPTase enzymes belong to a distinct structural superfamily. Within bacteria, these enzymes are grouped into two classes based upon primary structure, the AcpS-Type and Sfp-Type PPTases.
Sfp-type PPTases, corresponding to an activator of surfactin production in Bacillus subtilis, are responsible for modifying type I polyketide and nonribosomal peptide synthases of prokaryotes. Sfp-type PPTases are responsible for the activation of a variety of pathogen-associated virulence factors. Among these compounds are toxins such as mycolactone from Mycobacterium ulcerans, siderophores such as vibriobactin from Vibrio cholerae or mycobactin from Mycobacterium tuberculosis, as well as the mycolic acids which form the waxy cell wall of Mycobacteria. The biosyntheses of these natural products are considered attractive targets for drug design.
In search of small molecule Sfp-PPTase inhibitors, a fluorescence quenching assay was developed for detection of Bacillus subtilis Sfp-PPTase enzymatic activity in a miniaturized high-throughput format. The consensus ybbr acceptor peptide DALEFIASKLA was N-terminally labeled with Black Hole Quencher-2 (BHQ-2) and used in combination with rhodamine-labeled coenzyme A as a co-substrate.
Inhibition of Sfp-PPTase was detected by recording the fluorescence intensity change over a 30-minute reaction period at a 525 nm excitation and 598 nm emission. Reagents were supplied by Michael Burkart and Timothy Foley, University of California at San Diego.
This assay is a followup of dry powder purchasing, QC'ing of samples and retesting in the primary screening protocol.
Assay Buffer: 50 mM Hepes-Na pH 7.6, 10 mM MgCl2, 0.01% Nonidet P-40, and 0.01% BSA.
3 uL of Sfp-PPTase enzyme (final concentration 15 nM) and 1 uL of substrate mixture (final concentration for rhodamine-CoA and BHQ-2-YbbR 5 uM and 12.5 uM, respectively) dispensed in columns 1, 2, 5 - 48. Columns 1 and 2 used to generate neutral control (uninhibited reaction)
Three uL of reagents, consisting of buffer (in columns 3 and 4 as negative control) and Sfp-PPTase (in columns 1, 2, 5 - 48) were dispensed into 1,536-well Greiner black solid bottom plate. Compounds (23 nL) were transferred via Kalypsys pintool equipped with 1,536-pin array. The plate was incubated for 15 min at room temperature, followed by the addition of 1 uL substrate to start the reaction. The plate was then centrifuged at 1000 rpm for 15 seconds, and the fluorescence intensity recorded on a ViewLux High-throughput CCD imager (Perkin-Elmer) using standard BODIPY optics (525 nm excitation and 598 nm emission). The plate was then incubated for 30 minutes, and a second read on the ViewLux was performed. The fluorescence intensity difference over the 30-minute period was used to calculate the respective reaction rate for each well.
Consider `Cc1ccnc(NC(=S)N2CCN(c3cccc(C(F)(F)F)c3)CC2)c1`, for which the Potency was 14.8 µM (active). With `Cc1ccc(C2=CSC(NC(=O)CSc3nncn3C)=NN2)cc1` the figure was 21 µM (active). The figure for `COC(=O)Nc1sc2c(c1C(N)=O)CCC(C)C2` (centres undefined) is 26.4 µM (active); for `CC(C)(C)Cc1nnc(NC(=O)CSc2ccccc2)s1` it is 5.91 µM (active).

Regarding `Clc1ccccc1-c1nnc2n1N/C(=C/Cc1ccccc1)S2`, the Potency was 2.96 µM (active). With `CCOC(=O)c1c(C)[nH]c(C2=CSC(=NC3CC3)NN2)c1C` the figure was 18.7 µM (active).

For `Nc1c(C(=O)Nc2ccccc2F)sc2nc(-c3ccco3)ccc12`, the Potency was 10.5 µM (active). The figure for `C(/Cc1ccccc1)=C1\Nn2c(Cn3cnc4ccccc43)nnc2S1` is 21 µM (active).

`CCc1c(C)sc(NC(=O)C2CCCCC2C(=O)O)c1C(N)=O` (centres undefined): the Potency is 2.35 µM (active).

On to `FC(F)(F)C1CCCN(c2nsc3ccccc23)C1` (centres undefined), for which the Potency is 2.35 µM (active).

Take `O=C(Nc1nnc(COc2ccc(Cl)cc2)s1)c1cccs1`: the Potency is 18.7 µM (active). The figure for `O=C(CSc1ncnc2sc3c(c12)CCCCC3)NCc1ccco1` is 23.5 µM (active); for `C(=C1\Nn2c(COc3ccccc3)nnc2S1)/c1ccccc1` it is 5.27 µM (active); for `CCC(C)(C)n1nnnc1C(c1ccc(O)c(OC)c1)N1CCc2ccccc2C1` (centres undefined) it is 21 µM (active).

As for `CCN1CCN(C(=S)c2ccc(O)cc2)CC1`, the Potency is 2.35 µM (active). Take `Cc1nc(SCC(=O)c2ccc(F)cc2)n[nH]1`: the Potency was 83.5 µM (active).

Take `O=C(CSc1ccccc1)Nc1nnc(COc2ccc(Cl)cc2)s1`: the Potency is 6.63 µM (active). The figure for `CCOC(=O)c1nc(NCc2ccccc2)sc1C` is 16.7 µM (active); for `c1csc(-c2nn3c(C4COc5ccccc5O4)nnc3s2)c1` (centres undefined) it is 21 µM (active); for `O=C(CSc1nc2scc(-c3ccco3)c2c(=O)n1-c1ccccc1)NCC1CCCO1` (centres undefined) it is 3.32 µM (active). On to `CCOC(=O)c1cc(-c2ccccc2)sc1NC(=O)c1ccc(OC)cc1`, for which the Potency is 23.5 µM (active). The figure for `O=C(CN1C(=O)CC(c2ccco2)Sc2ccccc21)Nc1ccccc1F` (centres undefined) is 26.4 µM (active); for `CNC(=O)c1c(N)sc2c1CCCCC2` it is 8.35 µM (active).

As for `S=C(Nc1ccccn1)c1ccccn1`, the Potency is 26.4 µM (active).

For `CCOC(=O)c1c(NC(=O)c2ccccc2Cl)sc2c1CCc1ccccc1-2`, the Potency is 2.64 µM (active). As to `CN(C)c1ccc(C(=S)N2CCN(Cc3ccccc3)CC2)cc1`, the Potency was 5.27 µM (active). As to `CCOC(=O)c1c(-c2ccc(OC)cc2)csc1NC(=O)C1CCCO1` (centres undefined), the Potency is 14.8 µM (active). With `O=C(Nc1nnc(COc2ccc(Cl)cc2)s1)c1ccco1` the figure was 14.8 µM (active).

On to `O=C(/C=C/c1ccccc1)Nc1cccc(S(=O)(=O)Nc2ccccc2F)c1`, for which the Potency is 0.527 µM (active). `CCOC(=O)c1c(-c2ccc(C)o2)csc1NC(=O)CSc1nnnn1-c1ccccc1`: the Potency is 2.35 µM (active). The figure for `COC(=O)c1c(NC(=O)COC(=O)c2ccc(Cl)cc2[N+](=O)[O-])sc2c1CCCCC2` is 37.3 µM (active); for `COC(=O)c1sc(NC(=O)c2cc(-c3ccccc3)nc3ccccc23)c(C#N)c1C` it is 5.91 µM (active); for `COc1ccc(OC)c(Nc2nc(=O)c3cccnc3s2)c1` it is 13.2 µM (active). With `O=C(Nc1ccc(F)cc1)C1=CC(=O)N2CCN=C2S1` the figure was 11.8 µM (active).
